# This is a sample that favours compounds with a hit; in the whole collection about 10% have one here.
# HP1b binding inh – HP1-beta chromodomain-methylated histone interaction inhibition. Potency, µM (series often up to 114 µM), for inactives: at the top dose activity change, negative = inhibition, actives largely listed as inhibitors. AlphaScreen HP1-beta / biotin-H3K9me3 peptide binding. 390,000 compounds, 0.56% hits; further: nearly all actives have a fitted effect of over 70% in size
#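 Compound inhibition of the preformed complex between 50 nM HP1-beta and 50 nM biotinylated H3K9me3 peptide was read by AlphaScreen. Buffer was PBS pH 7.4 with 0.01% Tween-20. Incubations ran 30 min at room temperature, with 10 ug/mL donor/acceptor beads.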
# G9a block – G9a (human) methyltransferase inhibition; Potency, µM (highest dose often 102 µM), inactives show at the highest dose activity, negative = inhibition, actives largely listed as inhibitors; 350,000 compounds, 8.8% hits; AID 504332; G9a H3K9 monomethylation, AlphaScreen, 2 h; further: on the % scale 0 is the no-effect control and ±100 the full control effect; nearly all actives have a fitted effect of over 75% in size
#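 AlphaScreen detection with an anti-monomethyl H3K9 antibody quantified product after a 2 h room-temperature reaction containing 500 nM biotinylated H3K9 peptide, 20 µM SAM and 20 nM enzyme, which had been preincubated 15 min with compound.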
# BAZ2B block – blocks human BAZ2B; Q9UIF8; AlphaScreen BAZ2B-H3K14Ac peptide displacement; Potency, µM (doses to about 114 µM), inactives show at the top dose activity change, negative = inhibition, hits mostly inhibitors; 360,000 compounds, 4.4% hits; further: on the % scale 0 is the no-effect control and ±100 the full control effect; nearly all actives have a fitted effect of over 60% in size
#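 AlphaScreen displacement: compounds (up to 110uM) incubated 30 min at room temperature with a preformed 50 nM BAZ2B/50 nM biotinylated H3K14Ac peptide complex in PBS pH 7.4 with Tween-20. Donor and acceptor beads at 10 ug/mL final added, 20 min light-protected before reading.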
# GLS inhibitor – inhibitors of human glutaminase (GLS); 410,000 compounds, 0.21% hits; GLS enzymatic activity, qHTS titration; Potency, µM (titrated, usually from 45.5 µM), for the others: top-dose activity change, negative = inhibition, hits mostly inhibitors; AID 624170; further: on the % scale 0 is the no-effect control and ±100 the full control effect
# Target sequence (O94925 whole entry, looked up): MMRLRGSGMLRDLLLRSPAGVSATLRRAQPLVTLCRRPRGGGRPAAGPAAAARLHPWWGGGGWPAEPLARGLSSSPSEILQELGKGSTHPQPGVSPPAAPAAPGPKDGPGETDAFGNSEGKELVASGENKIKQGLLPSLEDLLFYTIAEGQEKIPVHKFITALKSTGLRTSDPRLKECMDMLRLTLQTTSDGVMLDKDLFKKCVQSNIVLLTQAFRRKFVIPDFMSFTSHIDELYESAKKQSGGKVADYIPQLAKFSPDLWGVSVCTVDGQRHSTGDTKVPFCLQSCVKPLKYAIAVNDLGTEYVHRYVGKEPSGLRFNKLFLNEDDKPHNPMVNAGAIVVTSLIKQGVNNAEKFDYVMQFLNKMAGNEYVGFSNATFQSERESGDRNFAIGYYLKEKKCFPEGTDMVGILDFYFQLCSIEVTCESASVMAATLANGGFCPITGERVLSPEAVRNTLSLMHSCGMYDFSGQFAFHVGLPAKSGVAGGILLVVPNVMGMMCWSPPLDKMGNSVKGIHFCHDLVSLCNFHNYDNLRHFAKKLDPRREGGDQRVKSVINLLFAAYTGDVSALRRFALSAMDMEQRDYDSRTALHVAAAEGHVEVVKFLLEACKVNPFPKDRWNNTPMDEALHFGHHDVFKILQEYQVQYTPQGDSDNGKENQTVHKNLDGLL
#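 Two-point fluorescence kinetic (t0, 30 min RT) for hKGA; glutamate detected via glutamate oxidase–HRP–Amplex Red. Substrate: 1 mM L-glutamine solution; buffer 45 mM KH2PO4, pH 8.2.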
# JMJD2A Tudor – blocks the human JMJD2A Tudor domain; AlphaScreen JMJD2A-Tudor / H3K4me3 peptide binding; Potency, µM (doses to about 114 µM), for the others: at the top dose activity change, negative = inhibition, actives largely listed as inhibitors; 390,000 compounds, 4.4% hits; O75164; AID 504339; further: on the % scale 0 is the no-effect control and ±100 the full control effect; nearly all actives have a fitted effect of over 50% in size
# * marks the source's active call; other numbers are inactive results; ? = inconclusive; nt = no result given; ! = not confirmed by another sample; [ ] = dose if it differs, or a comment. The call rests on the fitted dose curve; in most records, active means well fitted curve in the direction sought with a large enough effect; inconclusive means small, poorly fitted or top-dose-only effect, or another doubt; inactive means no such curve, though single readings can be large; an effect the other way counts as inactive or inconclusive. Potency means the concentration at half of the fitted maximal effect.
SMILES,HP1b binding inh,G9a block,BAZ2B block,GLS inhibitor,JMJD2A Tudor
CC1(C(=O)Nc2ccc(Cl)c(Cl)c2)CCN1C(=O)C1CCCCC1 (stereo not drawn),nt,nt,nt,2.3%,nt
CCN1C(=O)S/C(=C/c2c(OCc3ccc(C(=O)O)cc3)ccc3ccccc23)C1=O,-3.5%,50.1µM*,?,19.2%,?
Cc1ccc(C)c(NC(=O)C2CCCN2S(=O)(=O)c2ccc3c(c2)CCCC(=O)N3)c1 (stereo not drawn),27.5%,4.0%[59 µM],7.5%,-4.8%,-17.5%
O=C(N/N=C/C(Cl)=C/c1ccc([N+](=O)[O-])cc1)C(=O)Nc1ccc(C(=O)O)cc1,?,50.1µM*,?,9.8%,-33.8%[11.4 µM]
Cc1cccc(-c2noc(-c3cccnc3NCc3ccccc3Cl)n2)c1,16.7%,-45.2%[59 µM],-17.4%,-1.8%,-21.9%
CC(C)n1nnnc1C1c2ccccc2C(=O)N1C1CC1 (stereo not drawn),nt,nt,nt,6.7%,nt
Cc1c(Cl)cccc1NC(=O)C(=O)NCCc1csc(-c2cccc(F)c2)n1,14.4%[57 µM],-0.6%[59 µM],1.1%,-5.5%,-9.6%
O=C(O)COc1ccccc1C(Nc1ccccn1)c1cc(Cl)c2cccnc2c1O (stereo not drawn),?,7.94µM*,39.8µM*,-10.8%,79.4µM*
C=CCSc1nc2c(sc3nc(C)cc(C)c32)c(=O)[nH]1,35.5%,44.7µM*,-1.5%,?,-23.7%
COc1ccc(C2=NN(C(=O)CCC(=O)O)C(c3ccc([N+](=O)[O-])cc3)C2)cc1 (stereo not drawn),13.5%,39.8µM*,-1.7%,0.4%,-11.9%
COc1ccccc1C(=O)C1Nc2ccccc2-c2nnc(SC)nc2O1 (stereo not drawn),-3.9%,7.08µM*,1.5%,-8.8%,-34.6%
CCCC(=O)NC(c1ccc2c(c1)OCO2)c1cc(Cl)c2cccnc2c1O (stereo not drawn),36.3%,28.7%[59 µM],5.2%,-3.5%,-13.0%
CCCCOc1ccc(CN2CCC(O)CC2)cc1,-28.6%,nt,?,-1.4%,2.82µM*
CCOC(=O)C1CCN(Cc2ccc(F)c(F)c2)CC1,?,28.2µM*,?,0.0%,5.62µM*
CS(=O)(=O)Nc1ccccc1-c1ccc2nccn2c1,nt,nt,nt,14.5%,nt
CCOC(=O)c1ccc(N2C(=O)c3[nH]nc(-c4ccc(C)cc4)c3C2c2ccc(O)c(OCC)c2)cc1 (stereo not drawn),5.6%,-29.2%[59 µM],nt,4.9%,-29.3%
COc1ccccc1OCC(=O)/C=C1/N(C)c2ccccc2C1(C)C,23.3%,-8.1%,14.3%,-14.6%,9.6%
CCOC(=O)C1CCCCN1Cc1ccc(OC)c(OC)c1 (stereo not drawn),?,31.6µM*,56.2µM*,11.9%,20µM*
COCCNC(=O)C1(C)CCCN(C(=O)c2cc(F)cc(F)c2)C1 (stereo not drawn),nt,nt,nt,1.1%,nt
CC(=O)c1ccc(NC(=O)C2C3C=CC(O3)C2C(=O)O)cc1 (stereo not drawn),4.1%,?,2.3%,6.9%,?
CC(=O)c1ccc(C(=O)N(Cc2cccnc2)c2nc3c(C)c(C)ccc3s2)cc1,15.9%,-44.8%[59 µM],-30.7%,4.9%,-25.6%
COc1cc2cc(NC(C)=O)cc(NCc3ccccc3)c2cc1OC,-2.0%,?,44.7µM*,-6.2%,?
COc1ccc(OC)c(NC(=O)c2c(N3CCCC3=O)c3cc(OC)ccc3n2C)c1,-0.4%,?,?,3.1%,-29.0%
CN1C(=O)/C(=C/c2cc(C(C)(C)C)c(O)c(C(C)(C)C)c2)NC1=S,42.0%,12.6µM*,-0.4%,0.1%,0.0%
O=C(Nc1ccccc1Cl)C(Cl)C(=O)c1ccccc1 (stereo not drawn),19.8%,39.8µM*,?,?,-14.8%
SMILES,HP1b binding inh,G9a block,BAZ2B block,GLS inhibitor,JMJD2A Tudor
CC1(C)OC(=O)C2(Cc3ccc(Br)cc3N3CCCCC32)C(=O)O1 (stereo not drawn),5.3%,nt,nt,nt,56.2µM*
C=CCn1c(-c2ccc(F)cc2)n[nH]c1=S,25.6%,20µM*,-22.5%,-24.6%,7.08µM*
CC1(C)Cc2cccc(OCC(O)CN3CCN(c4ccccn4)CC3)c2O1 (stereo not drawn),23.7%,-7.0%[59 µM],2.1%,-7.8%,-17.6%
CC[C@]1(C(=O)OC)[C@H]2C(=O)N(C)C(=O)[C@H]2[C@H]2CN=C(SCc3ccc(OC)cc3)N21,13.9%,nt,nt,1.1%,89.1µM*
Cn1c(C(=O)NCCN2CCN(c3ccccc3F)CC2)cc2c(=O)n(C)c3ccccc3c21,-5.6%,44.7µM*,-0.4%,0.8%,-24.6%
O=c1c2[nH]c3ccccc3c2ncn1C1CCCCC1,61.2%,-19.7%[59 µM],0.5%,5.7%,-1.5%
CC(=O)Nc1ccc(NC(=O)CSc2cn(CC(=O)N(C(C)C)C(C)C)c3ccccc23)cc1,16.4%,-7.0%[59 µM],-22.4%,0.1%,-16.5%
CC(=O)NC(=S)Nc1ccc(NC(=O)COc2ccc(C(C)C)cc2)cc1,28.9%,?,?,4.9%,-1.0%
C/C(=N/NC(=O)c1ccco1)c1cccc(NC(=O)c2ccc(C)o2)c1,7.5%,nt,0.6%,-2.8%,-15.2%
O=C1C=CC(=O)N1c1ccc(Nc2ccccc2)cc1,?,nt,nt,33.4%,50.1µM*
CC(=O)N1CCc2cc(C(=O)CN3CCN(C(=O)c4ccco4)CC3)ccc21,27.1%,12.6µM*,-24.0%,10.2%,-25.4%
C/C=C/c1ccc(OCCCCN(C)Cc2ccccc2)c(OC)c1,?,?,50.1µM*,4.1%,17.8µM*
S=c1[nH]nc(-c2ccco2)n1/N=C/c1ccccn1,nt,-119.8%,50.1µM*,nt,nt
COc1ccccc1N1CCN(C2CCN(C(=O)COc3ccccc3)CC2)CC1,4.2%,10µM*,50.1µM*,2.6%,-17.6%
Cc1oc(-c2cccs2)nc1CNC[C@H]1O[C@@H](n2cnc3c(N)ncnc32)[C@H](O)[C@@H]1O,59.3%,nt,nt,-6.3%,-5.0%
Cc1sc2nc(C3CC3)nc(N3CCN(S(=O)(=O)c4ccc(F)cc4)CC3)c2c1C,47.0%,22.0%[59 µM],2.1%,11.5%,-12.2%
CCCC(=O)Nc1cc(-c2nc3cccnc3s2)ccc1C,-15.0%,?,?,-2.1%,-33.9%
S=c1[nH]nc(-c2ccco2)n1/N=C/c1cccc(Cl)c1,17.8%,0.708µM*,-18.0%,-10.3%,79.4µM*
CCOc1ccccc1NC(=O)Cn1c(=O)n(Cc2ccc(OC)cc2)c(=O)c2oc3ccccc3c21,20.2%,-2.1%[59 µM],-10.6%,-6.3%,-6.6%
Cc1cc(C)c(S(=O)(=O)NCC(c2ccc(N(C)C)cc2)N2CCc3ccccc32)c(C)c1 (stereo not drawn),?,11.2µM*,3.16µM*,8.7%,12.6µM*
O=C(N/N=C/c1ccc(Br)cc1)c1ccc(NC(=O)c2ccccc2)cc1,21.9%,nt,nt,1.5%,-16.5%
CCOC(=O)c1c(C)oc2nc(C)nc(N3CCN(c4cccc(C(F)(F)F)c4)CC3)c12,20.5%,?,-32.9%[57.1 µM],-1.8%,-7.8%
Nc1c(C(=O)NC2CCCC2)c2nc3ccccc3nc2n1N,25.6%,50.1µM*,12.4%,18.0%,-20.1%
CC(=O)NC(=S)Nc1ccc(NC(=O)COc2ccc(Cl)cc2)cc1,43.1%,5.62µM*,-1.1%,-3.1%,-5.0%
Cn1c(CN2CCCCC2)c(C#N)c2ccccc21,30.8%,28.2µM*,6.0%,-2.1%,7.3%
CCC(C)(C)c1ccc2c(c1)C(=O)c1ccccc1C2=O,?,?,31.6µM*,-0.1%,31.6µM*
O=C(CSc1nnc(NC(=O)C2CCC2)s1)Nc1ccc(N2CCOCC2)cc1,-17.2%,50.1µM*,-8.0%,10.1%,-9.9%[57.1 µM]

# Compound activity (PubChem)
